# Glyco luc inh – increase of ERlucT glycosylation luciferase signal, primary screen, N-linked glycosylation inhibitor project, D54 ERlucT cells, luminescence, set 2; AID 588692, 2011; 0.23% of 360,000 active; D54 ERlucT glycosylation luciferase reporter, 24 h; percent of 100 nM tunicamycin response; reporter increase, % at 12.5 µM;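 active means mean luciferase reporter signal, scaled so untreated is 0 and the glycosylation-blocking control 100, at or above a set limit in every replicate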;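 further: luciferase carries N-glycosylation sites so blocking glycosylation raises the light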
# dFosB act – activators of delta FosB homodimer, primary screen, biochemical, fluorescence polarization, TAMRA-CDK5 oligo, single point; Protein FosB (Mus musculus), P13346; purified delta FosB; percent of positive-control signal above neutral wells; activation, % at 25 µM; 0.99% of 340,000 active; AID 493131, 2011;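 active means mean activation above about 17%, with every replicate also reaching it, limit read from the data, passing the limit was not always enough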
# RAD52 anneal inh – RAD52 DNA annealing inhibitors, primary screen, biochemical, FRET, single point, set 2. recombinant RAD52 DNA annealing, FRET fluorescence. DNA repair protein RAD52 homolog (Homo sapiens), P43351. inhibition, % at 18.7 µM. AID 651710, 2012. 0.46% of 360,000 active;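 active means every replicate showing at least 50% inhibition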
# Target sequence (P43351 whole entry, looked up): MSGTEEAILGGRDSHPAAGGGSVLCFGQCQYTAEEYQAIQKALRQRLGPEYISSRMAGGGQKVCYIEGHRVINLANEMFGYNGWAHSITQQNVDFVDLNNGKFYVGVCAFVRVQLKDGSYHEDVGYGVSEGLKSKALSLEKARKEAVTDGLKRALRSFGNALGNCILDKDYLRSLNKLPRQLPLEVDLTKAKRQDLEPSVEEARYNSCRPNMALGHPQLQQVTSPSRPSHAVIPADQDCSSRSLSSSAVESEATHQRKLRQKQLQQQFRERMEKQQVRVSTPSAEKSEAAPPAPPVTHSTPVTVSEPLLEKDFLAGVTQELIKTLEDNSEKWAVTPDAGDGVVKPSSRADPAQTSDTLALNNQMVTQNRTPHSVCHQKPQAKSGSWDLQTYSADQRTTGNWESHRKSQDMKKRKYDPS
# F508del corr – F508del CFTR correction, initial screen, CFBE line, single point. CFBE cells, YFP halide quenching; stimulated with forskolin plus potentiator P3; % fluorescence drop versus neutral controls. activity (quench increase), % at 7.58 µM. 0.36% of 350,000 active;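 active means mean added fluorescence quench of at least 8% versus neutral control, with both replicates also reaching 8%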;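 further: cells transiently co-express mutant CFTR-F508del with the halide-sensitive YFP; corrector assay measuring rescue of mutant channel to the surface after 24 h compound exposure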
# PvdQ acylase – P. aeruginosa PvdQ acylase inhibitors, primary screen, biochemical, fluorescence, plate reader and imaging, single point | PvdQ acylase [Pseudomonas aeruginosa LESB58] | purified PvdQ acylase | inhibition, % at 10 µM | 0.063% of 340,000 active | AID 488965, 2010; in the data active means inhibition above about 30%, passing the limit was not always enough
# RAD54 inh – inhibitors of human RAD54 branch migration, primary screen, biochemical, fluorescence, single point; RAD54 Holliday junction branch migration, FAM/BHQ fluorescence; DNA repair and recombination protein RAD54-like (Homo sapiens), Q92698; AID 602329, 2012; 0.14% of 360,000 active; inhibition, % at 10.4 µM;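 active means mean normalized replicate activity at least 40 and at least half of replicates scoring 40 or more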;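 further: inhibitors cause a drop in the FAM fluorescence signal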
# A number is an active result; 0 = inactive; - = no result given. In the library only some 1.5% were active in any assay of this set; here they are far more common.
SMILES,Glyco luc inh,dFosB act,RAD52 anneal inh,F508del corr,PvdQ acylase,RAD54 inh
CC(=O)c1cccc(-c2ccnc3c2CC(C(=O)NCc2ccc(F)c(F)c2)O3)c1 (stereo unspecified),34,-,0,0,-,0
O=C(Cc1ccccn1)NCC[C@@H]1CC[C@H](NC(=O)c2ccccc2F)[C@@H](CO)O1,-,-,0,0,-,0
COc1ccc(NC(=O)Nc2cccc3c2O[C@@H](CN(C)Cc2ccc(C(F)(F)F)cc2)[C@@H](C)CN([C@@H](C)CO)C3=O)cc1,-,-,87.3,0,-,0
CC(C)c1ccc(NC(=O)CN2C(=O)NC3(CCCCCCC3)C2=O)cc1,37,0,0,9.5,0,0
CC(=O)c1cccc(-c2ccnc3c2CC(C(=O)NCc2ccccc2)O3)c1 (stereo unspecified),0,-,0,0,-,0
C/C=C/c1cnc2c(c1)C(=O)N([C@@H](C)CO)C[C@H](C)[C@H](CN(C)S(=O)(=O)c1ccccc1)O2,-,-,0,0,-,0
O=C(N/N=C\c1cc(Br)ccc1O)c1ccc(S(=O)(=O)N2CCCCC2)cc1,0,0,0,16.9,0,-
COc1ccc(C(=O)CC(SCC(NC(C)=O)C(=O)O)c2ccc(Cl)cc2)cc1OC (stereo unspecified),33,0,0,0,0,0
COc1cccc(C2=CC(c3ccccc3)n3nnnc3N2)c1 (stereo unspecified),0,0,0,15,0,0
C(=C\c1nccc2c1[nH]c1ccccc12)/c1ccccc1,0,42,0,0,0,-
COc1ccc2c3c(n(C)c2c1)[C@H](CO)NCC31CN(C(=O)CC2CC2)C1,-,-,0,0,-,-
CN(C)CCN1C(=O)c2cccc3cc([N+](=O)[O-])cc(c23)C1=O,43,49,0,0,0,-
O=C(COC(=O)/C=C/c1cccc(Br)c1)NC1CCCCCC1,0,0,0,0,42.1,0
O=C(NC1CCCCC1)c1cccc2c1C(=O)c1ccc(-c3ccc(OC(F)(F)F)cc3)cc1S2(=O)=O,0,0,0,0,0,0
C[C@@H]1CN([C@@H](C)CO)C(=O)c2cc(NC(=O)CCCN(C)C)ccc2O[C@H]1CN(C)S(=O)(=O)c1cn(C)cn1,-,-,0,0,-,0
COCc1cn(CC[C@H]2CC[C@H](NC(=O)c3ccccc3)[C@H](CO)O2)nn1,-,-,0,0,-,0
COC(=O)c1cn(C(=O)c2ccc(C)cc2C)c2ccccc12,0,0,0,10.8,0,-
O=C(C[C@@H]1CC[C@H]2[C@@H](COC[C@@H](O)CN2Cc2ccccc2F)O1)NC1CCC1,-,-,0,0,-,0
CCC(=O)N1CC2(CCN(Cc3cncnc3)CC2)c2c([nH]c3cc(OC)ccc23)[C@H]1CO,-,-,0,0,-,-
CCCC#Cc1ccc([C@@H]2[C@@H](CO)N3C(=O)CN(C(=O)c4ccc(F)cc4)C[C@H]23)cc1,-,-,0,0,-,-
Cn1c(=O)n(C)c2cc(NS(=O)(=O)c3ccccc3)ccc21,34,0,-,-,0,0
CCC(=O)NC[C@H]1[C@H](c2ccc(C3=CCCC3)cc2)[C@H](CO)N1C(=O)C1CC1,-,-,-,0,-,0
O=C(c1ccc2ccccc2c1)N1CCN(Cc2ccccc2)CC1,0,0,0,11,0,0
O=C(CCN1C(=O)/C(=C/c2ccc(F)cc2)SC1=S)Nc1cccnc1,0,19,0,0,0,0
Cc1noc(NS(=O)(=O)c2ccc(N/C=C\C(=O)c3ccccc3)cc2)c1C,0,0,0,11.9,0,-
Clc1ccc2oc(-c3ccccc3)cc(=NCCCN3CCOCC3)c2c1,0,0,0,0,0,-
Cc1ccc(N=Nc2ccc(O)c(/C=N\NC(=O)c3ccc(N)cc3)c2)cc1C,0,47,-,-,0,0
N=c1sccn1CC(=O)Nc1cccc(S(N)(=O)=O)c1,0,0,0,0,0,0
Cc1ccccc1S(=O)(=O)N1CCCCN2[C@@H](CO)[C@@H](c3ccc(-c4cncnc4)cc3)[C@@H]2C1,-,-,0,0,-,0
